# In the supplement of paper PMC10849652:
# Of roughly 7,900 targets only a part is listed; those with a hit were picked by preference. About 0.6% of all pairs of compound and target were hits. Values without a mark were called inactive.
# Compound: c1ccc([C@@H]2C[C@H]2NC2CCNCC2)cc1
# Assay: log2 fold change, soluble protein after heating vs DMSO (PISA); higher = thermal stabilisation; K562 cells, 10 uM, 30 min; active = over 0.2 and 3.5 SD of the protein, either way, in both replicates (recomputed)
# Procedure, shortened: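 Quantification of soluble protein used TMTpro 16plex LC-MS/MS, with channel sums equalised. Samples were the supernatant after 21,000xg for 90 min of pooled aliquots from K562 cells (2×10^6 cells/mL) treated with 10 μM compound for 30 min, heated for 3 min over 48°C-58°C, and extracted in PBS with 0.5% NP-40 at 4°C. Values, from duplicates, describe thermal stability against control samples on a log2 fold-change scale.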
# Chain of UniProt Q96K49 (Q96K49 whole entry, looked up): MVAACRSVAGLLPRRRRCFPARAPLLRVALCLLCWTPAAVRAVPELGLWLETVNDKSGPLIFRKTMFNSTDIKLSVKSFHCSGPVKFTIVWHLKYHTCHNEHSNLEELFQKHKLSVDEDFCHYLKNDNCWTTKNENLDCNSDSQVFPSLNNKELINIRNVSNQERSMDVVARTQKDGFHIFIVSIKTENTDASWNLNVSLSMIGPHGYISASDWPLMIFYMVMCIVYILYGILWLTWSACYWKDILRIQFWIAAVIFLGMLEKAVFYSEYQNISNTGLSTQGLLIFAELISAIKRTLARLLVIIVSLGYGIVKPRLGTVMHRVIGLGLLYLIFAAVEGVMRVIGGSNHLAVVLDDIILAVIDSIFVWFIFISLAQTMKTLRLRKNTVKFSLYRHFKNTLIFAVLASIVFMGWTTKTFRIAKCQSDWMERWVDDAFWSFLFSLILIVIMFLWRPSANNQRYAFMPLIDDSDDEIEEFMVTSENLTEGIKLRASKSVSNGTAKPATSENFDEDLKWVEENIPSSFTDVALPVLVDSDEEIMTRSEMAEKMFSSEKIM
# Chain of UniProt P98170 (P98170 whole entry, looked up): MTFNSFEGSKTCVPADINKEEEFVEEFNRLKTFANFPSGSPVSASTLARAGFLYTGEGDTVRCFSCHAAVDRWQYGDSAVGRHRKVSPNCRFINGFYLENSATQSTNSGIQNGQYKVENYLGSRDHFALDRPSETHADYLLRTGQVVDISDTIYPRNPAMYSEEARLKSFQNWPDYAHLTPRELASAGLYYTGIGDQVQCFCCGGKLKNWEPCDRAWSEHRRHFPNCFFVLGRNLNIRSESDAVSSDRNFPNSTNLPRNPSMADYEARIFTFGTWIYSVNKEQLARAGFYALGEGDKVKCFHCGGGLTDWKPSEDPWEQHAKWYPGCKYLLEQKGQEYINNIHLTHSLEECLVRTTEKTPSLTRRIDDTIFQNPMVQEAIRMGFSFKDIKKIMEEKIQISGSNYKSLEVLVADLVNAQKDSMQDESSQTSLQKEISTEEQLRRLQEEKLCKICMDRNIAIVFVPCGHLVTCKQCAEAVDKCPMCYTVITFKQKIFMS
# Chain of UniProt Q9BXJ8 (Q9BXJ8 whole entry, looked up): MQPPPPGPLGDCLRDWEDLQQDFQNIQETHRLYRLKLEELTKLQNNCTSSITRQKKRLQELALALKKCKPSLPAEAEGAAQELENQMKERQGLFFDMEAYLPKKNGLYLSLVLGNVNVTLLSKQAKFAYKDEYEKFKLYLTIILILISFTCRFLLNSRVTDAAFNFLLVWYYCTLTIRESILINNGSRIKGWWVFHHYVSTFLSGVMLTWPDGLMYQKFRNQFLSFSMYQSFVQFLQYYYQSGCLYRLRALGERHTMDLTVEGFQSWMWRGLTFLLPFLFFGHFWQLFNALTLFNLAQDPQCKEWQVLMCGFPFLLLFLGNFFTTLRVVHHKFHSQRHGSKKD
# Chain of UniProt Q9HAD4 (Q9HAD4 whole entry, looked up): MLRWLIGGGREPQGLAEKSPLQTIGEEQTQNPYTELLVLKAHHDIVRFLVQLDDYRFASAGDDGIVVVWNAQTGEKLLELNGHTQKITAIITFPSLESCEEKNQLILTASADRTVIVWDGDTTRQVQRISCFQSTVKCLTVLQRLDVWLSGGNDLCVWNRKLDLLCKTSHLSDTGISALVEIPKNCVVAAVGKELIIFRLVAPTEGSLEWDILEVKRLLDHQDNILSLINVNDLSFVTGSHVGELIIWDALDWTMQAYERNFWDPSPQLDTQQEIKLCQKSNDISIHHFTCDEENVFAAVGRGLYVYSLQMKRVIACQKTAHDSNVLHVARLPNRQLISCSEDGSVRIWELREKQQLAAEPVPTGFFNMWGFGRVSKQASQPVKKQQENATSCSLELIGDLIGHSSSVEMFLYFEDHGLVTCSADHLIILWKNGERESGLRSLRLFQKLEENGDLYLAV
# Chain of UniProt O00124 (O00124 whole entry, looked up): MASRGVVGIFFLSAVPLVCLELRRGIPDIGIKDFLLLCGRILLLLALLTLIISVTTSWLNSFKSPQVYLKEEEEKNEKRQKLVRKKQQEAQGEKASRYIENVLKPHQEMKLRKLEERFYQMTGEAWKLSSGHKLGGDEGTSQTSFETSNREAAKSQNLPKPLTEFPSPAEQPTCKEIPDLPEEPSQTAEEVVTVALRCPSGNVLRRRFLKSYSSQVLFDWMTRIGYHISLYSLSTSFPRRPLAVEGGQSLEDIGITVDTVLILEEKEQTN
# Chain of UniProt A0PJW6 (A0PJW6 whole entry, looked up): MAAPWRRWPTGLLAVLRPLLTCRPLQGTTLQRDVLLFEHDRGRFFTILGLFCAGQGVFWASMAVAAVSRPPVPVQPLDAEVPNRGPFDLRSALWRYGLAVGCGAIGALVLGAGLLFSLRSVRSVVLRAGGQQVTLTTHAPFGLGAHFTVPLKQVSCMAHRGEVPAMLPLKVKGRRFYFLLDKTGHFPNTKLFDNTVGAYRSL
# Chain of UniProt Q8NEZ2 (Q8NEZ2 whole entry, looked up): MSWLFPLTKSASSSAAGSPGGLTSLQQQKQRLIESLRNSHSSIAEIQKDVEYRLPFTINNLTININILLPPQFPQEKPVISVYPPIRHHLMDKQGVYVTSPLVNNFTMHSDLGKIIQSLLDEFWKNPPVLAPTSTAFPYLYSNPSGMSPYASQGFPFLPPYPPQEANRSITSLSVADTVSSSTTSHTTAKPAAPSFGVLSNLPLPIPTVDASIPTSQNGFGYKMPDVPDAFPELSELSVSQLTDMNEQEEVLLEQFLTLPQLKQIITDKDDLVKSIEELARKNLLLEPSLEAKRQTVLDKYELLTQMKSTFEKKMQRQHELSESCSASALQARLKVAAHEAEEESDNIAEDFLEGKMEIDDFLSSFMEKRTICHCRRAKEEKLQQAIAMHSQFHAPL
# Chain of UniProt P51809 (P51809 whole entry, looked up): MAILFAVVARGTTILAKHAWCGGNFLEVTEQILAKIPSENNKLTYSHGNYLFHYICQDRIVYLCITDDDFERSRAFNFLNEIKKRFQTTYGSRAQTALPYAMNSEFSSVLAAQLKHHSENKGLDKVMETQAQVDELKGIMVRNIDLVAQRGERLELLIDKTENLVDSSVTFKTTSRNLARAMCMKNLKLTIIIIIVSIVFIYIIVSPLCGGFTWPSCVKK
# Chain of UniProt Q96AJ9 (Q96AJ9 whole entry, looked up): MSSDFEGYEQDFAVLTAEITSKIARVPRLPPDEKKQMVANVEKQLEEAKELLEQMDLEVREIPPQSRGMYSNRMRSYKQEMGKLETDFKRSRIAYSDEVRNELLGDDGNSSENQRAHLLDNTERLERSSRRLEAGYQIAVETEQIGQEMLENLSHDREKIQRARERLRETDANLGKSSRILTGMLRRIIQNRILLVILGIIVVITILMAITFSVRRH
# Chain of UniProt Q8N1B4 (Q8N1B4 whole entry, looked up): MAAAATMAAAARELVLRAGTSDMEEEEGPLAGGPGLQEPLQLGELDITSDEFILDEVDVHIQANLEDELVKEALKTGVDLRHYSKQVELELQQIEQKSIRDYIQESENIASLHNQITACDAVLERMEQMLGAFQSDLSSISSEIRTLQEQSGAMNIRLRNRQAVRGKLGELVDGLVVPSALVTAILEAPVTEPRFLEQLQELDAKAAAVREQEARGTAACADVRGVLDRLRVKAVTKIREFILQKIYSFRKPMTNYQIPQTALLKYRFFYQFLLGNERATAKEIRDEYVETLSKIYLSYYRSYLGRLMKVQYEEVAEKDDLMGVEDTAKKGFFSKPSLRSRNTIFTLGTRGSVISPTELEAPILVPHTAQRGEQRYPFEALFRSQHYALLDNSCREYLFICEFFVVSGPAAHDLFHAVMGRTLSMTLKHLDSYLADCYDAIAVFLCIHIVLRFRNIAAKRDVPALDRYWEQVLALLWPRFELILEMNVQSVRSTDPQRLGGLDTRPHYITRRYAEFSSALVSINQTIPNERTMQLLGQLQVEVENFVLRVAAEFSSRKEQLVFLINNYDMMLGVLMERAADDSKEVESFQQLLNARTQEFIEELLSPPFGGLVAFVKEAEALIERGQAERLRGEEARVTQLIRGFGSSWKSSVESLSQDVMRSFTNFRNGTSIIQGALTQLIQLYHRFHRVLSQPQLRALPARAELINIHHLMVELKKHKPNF
# Chain of UniProt Q96FX7 (Q96FX7 whole entry, looked up): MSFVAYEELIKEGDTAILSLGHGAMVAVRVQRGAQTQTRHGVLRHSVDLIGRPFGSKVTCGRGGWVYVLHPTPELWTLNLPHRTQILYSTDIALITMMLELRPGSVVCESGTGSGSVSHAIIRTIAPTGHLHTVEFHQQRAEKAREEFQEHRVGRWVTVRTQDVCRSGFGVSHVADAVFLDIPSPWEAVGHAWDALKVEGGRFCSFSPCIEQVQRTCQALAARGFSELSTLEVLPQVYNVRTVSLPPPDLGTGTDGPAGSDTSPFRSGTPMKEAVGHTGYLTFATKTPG
# Chain of UniProt Q86XT9 (Q86XT9 whole entry, looked up): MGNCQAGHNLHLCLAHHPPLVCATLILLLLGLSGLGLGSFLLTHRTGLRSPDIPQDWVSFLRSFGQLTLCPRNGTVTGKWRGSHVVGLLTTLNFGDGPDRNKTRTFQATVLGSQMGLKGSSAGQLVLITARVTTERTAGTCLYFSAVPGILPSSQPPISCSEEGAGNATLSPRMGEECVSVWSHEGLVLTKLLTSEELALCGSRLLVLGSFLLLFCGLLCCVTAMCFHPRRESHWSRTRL
# Chain of UniProt Q9BQB6 (Q9BQB6 whole entry, looked up): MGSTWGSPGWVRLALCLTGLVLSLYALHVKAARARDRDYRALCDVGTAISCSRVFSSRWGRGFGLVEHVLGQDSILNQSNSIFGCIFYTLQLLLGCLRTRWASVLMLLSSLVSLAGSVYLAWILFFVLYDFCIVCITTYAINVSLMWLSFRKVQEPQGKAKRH
# Chain of UniProt Q92890 (Q92890 whole entry, looked up): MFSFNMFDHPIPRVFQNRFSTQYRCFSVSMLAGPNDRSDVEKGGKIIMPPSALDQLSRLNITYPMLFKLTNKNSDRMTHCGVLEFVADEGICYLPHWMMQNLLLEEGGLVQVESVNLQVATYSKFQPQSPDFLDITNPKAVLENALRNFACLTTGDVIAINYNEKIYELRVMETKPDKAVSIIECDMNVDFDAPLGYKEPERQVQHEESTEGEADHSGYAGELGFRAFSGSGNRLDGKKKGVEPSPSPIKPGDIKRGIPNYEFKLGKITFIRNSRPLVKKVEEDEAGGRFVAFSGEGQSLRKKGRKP
row,Target,log2 fold change
1,VTI1A (UniProt Q96AJ9),0.07
2,WASHC2A (UniProt Q641Q2),0.033
3,TMEM219 (UniProt Q86XT9),-0.162
4,UCHL5 isoform 3 (UniProt Q9Y5K5),0.167
5,WDR4 (UniProt P57081),-0.008
6,WDHD1 (UniProt O75717),0.015
7,TMEM223 (UniProt A0PJW6),-0.024
8,VPS37A (UniProt Q8NEZ2),0.036
9,TUBAL3 (UniProt A6NHL2),0.029
10,VPS52 (UniProt Q8N1B4),-0.028
11,TMEM120A (UniProt Q9BXJ8),-0.049
12,VKORC1 (UniProt Q9BQB6),-0.012
13,VAMP7 (UniProt P51809),0.015
14,UBXN8 (UniProt O00124),-0.055
15,TRMT61A (UniProt Q96FX7),-0.049
16,TNFRSF8 (UniProt P28908),0.021

row,Target,log2 fold change
1,TRAPPC11 (UniProt Q7Z392),0.027
2,WDR41 (UniProt Q9HAD4),0.055
3,UBE2Q1 (UniProt Q7Z7E8),0.062
4,TRAM1 (UniProt Q15629),-0.018
5,UBA52 (UniProt P62987),0.193
6,XIAP (UniProt P98170),0.002
7,TRIM23 (UniProt P36406),-0.05
8,UFD1 isoform 1 (UniProt Q92890),0.019
9,TMEM8A (UniProt Q9HCN3),0.094
10,TRIM4 (UniProt Q9C037),-0.038
11,TMEM161B (UniProt Q8NDZ6),0.08
12,TNPO1 (UniProt Q92973),0.018
13,UHRF1BP1 (UniProt Q6BDS2),-0.007
14,TMEM87B (UniProt Q96K49),0.012
15,UBA6,-0.002
